IL-1B inflam inh: inflammasome signaling inhibition, IL-1 beta readout; THP-1 LPS/ATP IL-1B secretion, AlphaLISA, 16 h; hits give low values; activity change, % at 57.5 µM; 360,000 compounds, 4.7% hits; in the data active = activity change below about -50%; inconclusive = mostly about -30% to -49%
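Secreted IL-1B measured by AlphaLISA bead assay after 16 h compound exposure of THP-1 cells; compounds (final up to 57.5 uM) added 1 h before LPS (250 ng/mL) and ATP (1.25 mM) stimulation; lower signal means less secretion.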
HT1080NT lethal: kills 2HG-producing HT-1080-NT fibrosarcoma cells. HT-1080-NT fibrosarcoma viability, CellTiter-Glo ATP luminescence, 48 h. Potency, µM (series often up to 46.1 µM), for the others: at the top dose activity, negative = less viability, hits mostly cytotoxic. 360,000 compounds, 1.6% hits;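 note: NT is the 2HG producing partner of a matched IDH1 knockdown line; potency is the fitted concentration of half-maximal effect; 0% = DMSO-treated cells and -100% = media-only wells without cells; nearly all actives have a fitted effect of over 55% in size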
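Viability of the 2HG-overproducing fibrosarcoma line after 48 hours of compound exposure at 37 degrees C was determined by luminescence with CellTiter-Glo, and concentration-effect curves were then fitted and categorized.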
12-LOX inh: blocks human arachidonate 12S-lipoxygenase; Potency, µM (highest dose often 108 µM), without a hit: top-dose activity change, negative = inhibition, most hits filed as inhibitors; AID 1671190; P18054; 580,000 compounds, 1.1% hits; purified 12hLO, xylenol orange hydroperoxide absorbance; note: potency is the fitted concentration of half-maximal effect
Target sequence (P18054 whole entry, looked up): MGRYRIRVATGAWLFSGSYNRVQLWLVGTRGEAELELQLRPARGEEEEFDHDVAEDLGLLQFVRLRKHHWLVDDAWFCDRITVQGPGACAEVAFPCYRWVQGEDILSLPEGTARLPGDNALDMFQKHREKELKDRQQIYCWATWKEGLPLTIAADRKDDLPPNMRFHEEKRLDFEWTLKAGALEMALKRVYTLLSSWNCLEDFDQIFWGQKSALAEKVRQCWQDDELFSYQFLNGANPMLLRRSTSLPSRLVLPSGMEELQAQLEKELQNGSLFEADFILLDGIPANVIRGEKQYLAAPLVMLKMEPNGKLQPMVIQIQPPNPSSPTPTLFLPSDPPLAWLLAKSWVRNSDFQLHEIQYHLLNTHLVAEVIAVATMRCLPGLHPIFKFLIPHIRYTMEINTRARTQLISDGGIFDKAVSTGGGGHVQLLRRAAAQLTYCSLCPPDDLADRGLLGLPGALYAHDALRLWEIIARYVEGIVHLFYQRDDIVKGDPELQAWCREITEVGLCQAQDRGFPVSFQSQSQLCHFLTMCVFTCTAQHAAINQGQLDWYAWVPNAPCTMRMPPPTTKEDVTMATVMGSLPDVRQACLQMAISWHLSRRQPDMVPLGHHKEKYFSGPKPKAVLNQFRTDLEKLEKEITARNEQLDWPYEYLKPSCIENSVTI
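Purified human 12hLO (150 nM final) in 25 mM Hepes, 0.01% Triton X-100, pH 7.0 was preincubated 15 min at room temperature with compound. Then 40 uM arachidonic acid was added, 30 min. Hydroperoxide was read by Fe-XO absorbance ratio 573/405 nm.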
TDP1 cell CPT: growth inhibition of DT40 Tdp1-/-;hTDP1 cells with camptothecin (screen for TDP1 inhibitors); chicken DT40 Tdp1-/-;hTDP1 cells + 20 nM CPT, ATP luminescence, 48 h; Potency, µM (top dose mostly 46.2 µM), for inactives: at the highest dose activity change, negative = growth inhibition, usual class: inhibitors; 420,000 compounds, 12% hits; AID 686979; note: potency is the fitted concentration of half-maximal effect; nearly all actives have a fitted effect of over 55% in size
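Chicken DT40 Tdp1-/- cells stably complemented with human TDP1 were seeded at 400 cells/well in medium containing 20 nM camptothecin, exposed to pin-transferred compounds, and grown at 37 °C for at least 48 hr. Viability was read as ATP luminescence.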
DT40 TDP1 no CPT: qHTS for Inhibitors of human tyrosyl-DNA phosphodiesterase 1 (TDP1): qHTS in cells in absence of CPT; DT40 Tdp1-/- hTDP1 cells, no CPT, ATP luminescence, 48 h; Potency, µM (highest dose often 46.2 µM), for inactives: top-dose activity change, negative = growth inhibition, usual class: inhibitors; 420,000 compounds, 15% hits; AID 686978, 2013; note: potency is the fitted concentration of half-maximal effect; nearly all actives have a fitted effect of over 55% in size
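A cellular qHTS used chicken DT40 cells lacking endogenous Tdp1 but carrying stably transfected human TDP1. Compounds were applied without camptothecin, and cell growth kinetics were judged by ATP-dependent luminescence after ≥48 hr.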
HT1080 IDH1KD tx: kills HT-1080 cells with IDH1 knockdown; 360,000 compounds, 2% hits; Potency, µM (highest dose often 46.1 µM), for inactives: at the top dose activity, negative = toxicity, actives largely listed as cytotoxic; HT-1080 IDH1 knockdown viability, ATP luminescence, 48 h; AID 686971;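 note: potency is the fitted concentration of half-maximal effect; 0% = DMSO wells and -100% = cell-free medium wells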
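CellTiter-Glo luminescence after 48 h compound exposure at 37 degrees C of IDH1-knockdown HT-1080 cells in 5% FBS RPMI. %Activity scaled between DMSO wells and cell-free media wells, with curves fitted and assigned curve classes.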
* = called active by the depositor; ? = inconclusive; · = no result shown; [ ] = dose if it differs, or a comment. Many of the other results were omitted from the sample, so hits are more common in it than they were. Unless noted, calls come from the whole dose curve; as a rule, active = well fitted curve in the direction sought with a large enough effect; inconclusive = small, poorly fitted or top-dose-only effect, or another doubt; inactive = no such curve, though single readings can be large; an effect the other way counts as inactive or inconclusive. Unless noted, % is set by controls: 0 for no effect and ±100 for the full control effect.

SMILES | IL-1B inflam inh | HT1080NT lethal | 12-LOX inh | TDP1 cell CPT | DT40 TDP1 no CPT | HT1080 IDH1KD tx
C=CC[C@@H](CC(=O)N[C@@H](CO)Cc1ccccc1)C(=O)N[C@H](COC(=O)[C@H](CC=C)CC(=O)OC(C)(C)C)Cc1c[nH]c2ccccc12 | -29.0 | ? | 3.3% | ? | 20.6µM* | -28.8%
Cc1nc(-c2cn(C3CCCN(C(=O)C(C)Oc4ccc(Cl)cc4)C3)nn2)no1 (stereo unspecified) | · | · | 11.0% | · | · | ·
CCC(CC)C(=O)N1CCC(O)(c2csc(CN3CCc4ccccc4C3)n2)CC1 | · | · | 21.4%[176 µM] | · | · | ·
CSc1ccc(CNC(=O)c2ccc3c(c2)N(C)C2CCCCCN2C3=O)cc1 (stereo unspecified) | · | · | -3.1% | · | · | ·
C=C1C(=O)O[C@H]2[C@H]1CC/C(C)=C\CC[C@@]1(C)O[C@@H]21 | · | · | · | 2.37µM* | 2.66µM* | ·
COc1ccc(/C=C/C(=O)Nc2cc(C(F)(F)F)ccc2Cl)cc1OC | ? | 3.7% | -21.8% | 29.1µM* | ? | 6.1%
Cc1ccccc1Oc1ncccc1CNC(=O)CCn1cnnc1 | · | · | 4.2% | · | · | ·
Cn1c(=O)c2c(nc(NCc3ccc4c(c3)OCO4)n2Cc2c(Cl)cccc2Cl)n(C)c1=O | · | · | 11.5% | · | · | ·
CC(C)(CO)Nc1nc(N2CCCC2)nc(N2CCCC2)n1 | 14.5 | -2.6% | 2.1% | ? | 20.6µM* | 10.9%
O=c1[nH]nc(-c2ccc(N3CCOCC3)c([N+](=O)[O-])c2)c2ccccc12 | · | · | 6.5% | · | · | ·
CCCC(=O)NC(c1cccs1)c1cc([N+](=O)[O-])c2cccnc2c1O (stereo unspecified) | ? | -29.4% | 17.8µM* | 23.1µM* | 13µM* | ?
Cc1cc2oc(=O)cc(COC(=O)c3cnccn3)c2cc1C(C)C | · | · | -12.1% | · | · | ·
CCCc1cc(=O)n2c(C(=O)Nc3ccc(C)c(C)c3)c(C(=O)Nc3ccccc3)sc2n1 | · | · | -13.6% | · | · | ·
CCn1c(=O)c([N+](=O)[O-])c(Cl)c2ccccc21 | -96.3* | ? | · | 2.91µM* | 2.59µM* | 3.66µM*
Cc1cccc(CNC(=O)c2ccc(Cn3c(SCc4ccccc4)nc4cccnc43)cc2)c1 | · | · | -24.6% | ? | 16.4µM* | ·
O=C(N/N=C\C=C\c1ccco1)c1cc(-c2ccc3ccccc3c2)n[nH]1 | -22.8 | -19.6% | 39.8µM* | ? | ? | -8.2%
CCOC(=O)[C@H]1[C@H]2COc3ccc(Cl)cc3[C@@H]2N2C(=O)c3ccc(C)cc3NC(=O)[C@@]12C | -13.1 | 18.2% | -11.7% | ? | ? | 12.7%
CN(c1ccc(C(=O)Nc2ccc(Cl)cn2)cc1)S(=O)(=O)c1ccccc1 | -8.7 | ? | 2.8% | ? | 20.6µM* | -20.2%
COC(=O)c1c(C)[nH]c(C(=O)OC(C)c2nnc(-c3ccccc3)o2)c1C (stereo unspecified) | · | · | 8.4% | · | · | ·
N#Cc1ccc(OCC(O)CN2CCC(C(O)(c3ccccc3)c3ccccc3)CC2)cc1 (stereo unspecified) | -94.7* | -8.1% | 16.0% | 20.6µM* | ? | ?
Cc1ccc(CN2CCCC(c3nn(-c4ccc(Cl)cc4)c(=O)[nH]3)C2)cc1 (stereo unspecified) | · | · | 17.8µM* | · | · | ·
C[C@H](O)[C@@H]1CN2CCc3c([nH]c4ccccc34)[C@@H]2C[C@@H]1N(C)C(=O)Nc1ccc(F)cc1 | -13.7 | -14.8% | -11.8% | ? | ? | -9.5%
COc1ccccc1Oc1nc(-c2ccccc2)cc(C)c1S(C)(=O)=O | -5.4 | ? | 7.8% | ? | 18.4µM* | ?
COc1ccc(NC(=O)Cn2nnc(-c3ccccc3)c2COc2ccc(C(C)=O)cc2)cn1 | -4.9 | 12.0% | -1.5% | -30.0% | ? | 10.8%
O=C(Nc1cccc(-c2cn3ccccc3n2)c1)c1cc2ccccc2oc1=O | -80.3* | 8.4% | -11.7% | 2.06µM* | 3.66µM* | 5.0%
SMILES | IL-1B inflam inh | HT1080NT lethal | 12-LOX inh | TDP1 cell CPT | DT40 TDP1 no CPT | HT1080 IDH1KD tx
Cc1cc(OCCn2cc(/C(N)=N/O)c3ccccc32)ccc1Cl | -13.8 | ? | -33.1% | 25.9µM* | ? | ?
COc1ccc2c(c1)c1c(c(=O)n(-c3ccccc3C)c(=O)n1Cc1ccccc1C)n2C | · | · | 0.0% | 0.9% | -11.3% | ·
Cn1nc(-c2ccc(Cl)cc2)c2cc(C(=O)N3CCCC3)sc21 | -15.9 | -2.4% | 0.0% | 18.4µM* | 23.1µM* | -2.9%
Cc1ccc2nc(C(C)(C)C)c(Cc3cccc(Cl)c3)n2c1 | 11.0 | 16.4µM* | ? | 16.4µM* | 18.4µM* | ?
COc1cccc(-c2nc(-c3ccccn3)no2)c1OC | -10.8 | 12.2% | 0.0%[57.4 µM] | 23.1µM* | ? | 18.6%
COc1cc(C2CC(=O)N(c3ccc(C)cc3)C(=O)C2)cc(OC)c1OC | 36.4 | 3.26µM* | 0.0% | 1.84µM* | 1.84µM* | ?
O=C(NC1CCCC1)C1C(c2ccc(C(F)(F)F)cc2)=Nc2ccccc2N1C(=O)c1ccco1 (stereo unspecified) | 9.3 | ? | -23.9% | 16.4µM* | ? | ?
Cn1nc(C2CC2)cc1NC(=O)C1(C)CCN1C(=O)c1ccccc1CCc1ccccc1 (stereo unspecified) | -8.7 | ? | 1.7% | 29.1µM* | 16.4µM* | 5.6%
COc1cc(CCCN2C(=S)NC[C@@H]2Cc2ccccc2)cc(OC)c1OC | -26.7 | 8.3% | ? | 25.9µM* | 16.4µM* | -0.1%
CCN(CC)c1nc2ccccc2nc1C(=O)Nc1ccc(F)cc1F | · | · | 15.4% | · | · | ·
CNC(=S)NNC(=O)c1csc2ccccc12 | · | · | -0.5% | · | · | ·
O=C1CS/C(=N/N=C/c2cccs2)N1 | 10.0 | 13.5% | 4.7% | 7.6% | 3.2% | 0.9%
Cc1ccc(NS(=O)(=O)c2ccc(C(=O)NCCCN3CCCC3=O)cc2)cc1 | 23.1 | -3.6% | -0.3% | ? | ? | -12.0%
CCN(CC)C(=O)[C@H]1C[C@H](CC(=O)NCc2cccc(C(F)(F)F)c2)C(=O)N2CCc3c([nH]c4cc(CCC(=O)N(C)C)ccc34)[C@]12C | -21.3 | 6.9% | -0.6% | ? | ? | 3.1%

Source: PubChem (National Center for Advancing Translational Sciences (NCATS))
